RAD54 branch – inhibitors of human RAD54 branch migration, primary screen, biochemical, fluorescence, single point | RAD54 Holliday junction branch migration, FAM/BHQ fluorescence | inhibition, % at 10.4 µM | 360,000 tested, 0.14% active | AID 602329, 2012;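 active = mean normalized replicate activity at least 40 and at least half of replicates scoring 40 or more; inconclusive = only one of the two criteria met; inactive = mean below 40 and under half of replicates reaching 40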;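 note: 0% = median of neutral control wells and 100% = median of positive control wells; inhibitors cause a drop in the FAM fluorescence signal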
NSD2 HMT inh – NSD2 histone methyltransferase inhibitors, primary screen, biochemical, AlphaScreen, single concentration, set 2; Histone-lysine N-methyltransferase NSD2 (Homo sapiens), O96028; NSD2 peptide methylation, 120 min; inhibition, % at 12.5 µM; 310,000 tested, 0.54% active; in the data active = inhibition above about 50%
RAD52 inh – RAD52 DNA annealing inhibitors, primary screen, biochemical, FRET, single point, set 2 | DNA repair protein RAD52 homolog (Homo sapiens), P43351 | recombinant RAD52 DNA annealing, FRET fluorescence | inhibition, % at 18.7 µM | 360,000 tested, 0.46% active | AID 651710, 2012;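 active = every replicate showing at least 50% inhibition; inconclusive = mean inhibition at least 50% but not in every replicate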
Target sequence (P43351 whole entry, looked up): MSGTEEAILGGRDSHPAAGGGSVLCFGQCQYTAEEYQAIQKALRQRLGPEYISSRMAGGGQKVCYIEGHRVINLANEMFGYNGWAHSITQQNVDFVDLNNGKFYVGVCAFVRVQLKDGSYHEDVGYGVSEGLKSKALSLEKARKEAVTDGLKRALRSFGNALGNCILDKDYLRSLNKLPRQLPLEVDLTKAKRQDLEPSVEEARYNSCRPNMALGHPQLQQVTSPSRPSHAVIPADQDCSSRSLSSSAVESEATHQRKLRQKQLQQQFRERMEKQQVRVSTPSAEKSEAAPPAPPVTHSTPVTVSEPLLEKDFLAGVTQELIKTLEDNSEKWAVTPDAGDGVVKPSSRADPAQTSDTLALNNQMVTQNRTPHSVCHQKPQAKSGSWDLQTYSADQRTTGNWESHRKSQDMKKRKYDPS
CASP6 VEID inh – human caspase-6 inhibitors, primary screen, biochemical, VEID-R110 fluorescence, single point, set 2 | P55212 | 350,000 tested, 0.53% active | purified caspase-6, Z-VEID-R110 cleavage fluorescence | inhibition, % at 12.5 µM;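 active = mean inhibition across replicates at least about 35%, with every replicate also reaching that limit, limit read from the data; inconclusive = only one of the two criteria met; inactive = neither criterion met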;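 note: 0% = median of neutral control wells and 100% = no fluorescence left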
Target sequence (P55212 24-179 limits assumed): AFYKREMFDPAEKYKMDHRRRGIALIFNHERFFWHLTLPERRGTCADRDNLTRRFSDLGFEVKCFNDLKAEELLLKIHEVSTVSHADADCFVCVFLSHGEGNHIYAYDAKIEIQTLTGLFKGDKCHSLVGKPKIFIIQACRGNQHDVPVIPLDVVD
Target sequence (P55212 194-293 limits assumed): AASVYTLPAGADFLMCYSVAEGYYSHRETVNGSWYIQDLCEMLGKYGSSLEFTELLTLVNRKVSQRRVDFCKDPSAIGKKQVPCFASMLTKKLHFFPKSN
N-glyco inh – increase of ERlucT glycosylation luciferase signal, primary screen, N-linked glycosylation inhibitor project, D54 ERlucT cells, luminescence, set 2. D54 ERlucT glycosylation luciferase reporter, 24 h; percent of 100 nM tunicamycin response. reporter increase, % at 12.5 µM. 360,000 tested, 0.23% active. AID 588692, 2011;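 active = mean luciferase reporter signal, scaled so untreated is 0 and the glycosylation-blocking control 100, at or above a set limit in every replicate; inconclusive = mean reaches the limit but not every replicate does; inactive = mean below the limit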;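 note: luciferase carries N-glycosylation sites so blocking glycosylation raises the light; 0% = median of neutral control wells and 100% = median of 100 nM tunicamycin wells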
DNA binder FP – DNA-binding compounds via dye displacement, dose response, artefact control for RAD52 inhibitor project, biochemical, fluorescence polarization, cherry-pick; shares compounds with RAD52 inh; AID 652128, 2013; AC50, µM; Salmon sperm DNA/acridine orange FP displacement; 1,000 tested, 8% active;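 active = fitted half-maximal concentration for signal loss at or below twice the highest dose tested, in every separate run, actives reach about 64 µM in these data; inconclusive = runs disagree, or flat partial signal loss, or poor fit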
Active calls of the source: *; i = inactive; ? = inconclusive; . = no result given; ! = a repeat was not active. An excerpt weighted towards active compounds, which were near 1.2% of everything screened.

SMILES | RAD54 branch | NSD2 HMT inh | RAD52 inh | CASP6 VEID inh | N-glyco inh | DNA binder FP
COc1ccccc1CNC(=O)c1ccc(CS(=O)(=O)c2ccc(Cl)cc2)o1 | . | -5 | . | . | . | .
C[C@@H]1CN([C@@H](C)CO)C(=O)c2cc(NS(=O)(=O)c3ccc(F)cc3)ccc2O[C@@H](C)CCCCO[C@H]1CN(C)CC1CC1 | 3 | . | 31 | 0 | . | .
CN(C)CCCn1c(=O)n(CCc2ccccc2)c(=O)c2c3c(sc21)CCCCC3 | 1 | 18 | 56* | 0 | -4 | i
CCC(=O)N(C)C[C@H]1Oc2ncc(C#CC(C)(C)O)cc2C(=O)N([C@H](C)CO)C[C@H]1C | 2 | . | -3 | -1 | . | .
CCCCCCCCCCCCCCCC[N+](C)(C)CCl | . | . | 88* | -146 | -7 | 31µM*
COCC(=O)N1C[C@@H](C)[C@@H](OC)CN(C)C(=O)c2cc(NC(=O)c3cnccn3)ccc2OC[C@H]1C | -9 | . | 15 | -2 | . | .
CCN(CC)CCN1CCn2c3c(c4cc(C)ccc42)CCCC31 (stereo not given) | . | 17 | 63* | -5 | 3 | i
CCN1CCN(c2nc(Nc3ccc(NC(C)=O)cc3)nc(Nc3ccc(NC(C)=O)cc3)n2)CC1 | . | 21 | 73* | 3 | 0 | i
COc1ccccc1C(=O)Nc1ccc2c(c1)C(=O)N(C)C[C@H](OC)[C@@H](C)CN(C)[C@H](C)CO2 | 1 | . | 1 | -2 | . | .
Nc1[nH]c(=O)[nH]c(=O)c1N=Cc1ccccc1 | . | -1 | . | . | -1 | .
C[C@H](CO)N1C[C@H](C)[C@@H](CN(C)S(C)(=O)=O)Oc2ncc(/C=C/c3ccccc3)cc2C1=O | -2 | . | 0 | 2 | . | .
C=CCn1c(-c2ccc(Cl)cc2Cl)csc1=Nc1ccc(NC(C)=O)cc1 | . | 7 | . | . | . | .
C=CCN1C(=O)[C@@]2(O[C@@H](CCn3cc([C@H](O)c4ccccc4)nn3)[C@H]([Si](C)(C)c3ccc(OC)cc3)[C@H]2C)c2cc(N3C(=O)c4cccc5cccc3c45)ccc21 | 3 | . | 16 | 0 | . | .
NC(=NCCCCCCN=C(N)/N=C(\N)Nc1ccc(Cl)cc1)/N=C(\N)Nc1ccc(Cl)cc1 | 59*! | . | 95* | . | -10 | i
Cc1ccc[n+](CC(=O)Nc2ccc(N(C)C)cc2)c1 | -6 | 5 | 78* | -117 | 1 | i
CN(C)CCCNC(=O)/C(=C\c1ccc(-c2ccc(Br)cc2)o1)NC(=O)c1ccccc1 | ? | 4 | 62* | -56 | -6 | i
Nc1ccc(CCn2ccnc2)cc1 | 4 | 1 | 51* | -111 | 4 | i
O=C1Nc2cc(C(=O)NCCCN3CCCC3)ccc2S/C1=C/c1cccc(Cl)c1 | 35 | 8 | 79* | -102 | -8 | i
CN1Cc2c(N3CCOCC3)nc3sc(C(=O)c4ccccc4)c(N)c3c2CC1(C)C | . | 3 | 60* | 2 | -4 | i
COc1cccc(S(=O)(=O)Nc2ccc3c(c2)[C@H]2C[C@H](CC(=O)NCCc4ccccc4)O[C@H](CO)[C@H]2O3)c1 | 2 | . | 16 | 1 | . | .
CN(C)CC/C=C1/c2ccccc2Sc2ccc(Cl)cc21 | 9 | 25 | 41 | -2 | -3 | .
CCc1cccc2c1Sc1ccccc1CC2N1CCNCC1 (stereo not given) | . | 12 | 55* | 5 | -5 | i
CN1CCN(c2cc(-c3cc(O)c4ncccc4c3)ccn2)CC1 | 26 | . | 107* | . | -11 | i
CCOC(=O)c1c(CNc2ccncc2)n(C)c2cc(Br)c(O)cc12 | . | 1 | 64* | 4 | 4 | i
N#Cc1c(/N=C/c2ccc(-c3ccc(C(=O)O)c(Cl)c3)o2)sc2c1CCCC2 | -13 | 28 | -22 | 28 | 0 | .
SMILES | RAD54 branch | NSD2 HMT inh | RAD52 inh | CASP6 VEID inh | N-glyco inh | DNA binder FP
C[C@H]1CN([C@@H](C)CO)C(=O)c2cc(C#Cc3ccccc3F)cnc2O[C@H]1CN(C)C(=O)c1ccc2c(c1)OCO2 | -5 | . | 20 | 4 | . | .
FC(F)(F)c1cc(CCN2CCNC[C@H]2Cc2cccc3ccccc23)cc(C(F)(F)F)c1 | 16 | . | 60* | 10 | -2 | i
CN(C)CC(=O)Nc1ccc2c(c1)[C@H]1C[C@@H](CC(=O)NC3CCCC3)O[C@H](CO)[C@H]1O2 | -12 | . | -7 | -1 | . | .
CCOc1cccc2sc(N(CCCN(C)C)C(=O)c3ccc(S(=O)(=O)N4CCc5ccccc5C4)cc3)nc12 | 11 | 0 | 55* | -13 | -3 | i
CCN(CC)CCNC(=O)c1nn(-c2ccc(Cl)cc2)c2c1CCc1cc(OC)ccc1-2 | . | 20 | 66* | 1 | 2 | i
C[C@@H]1CN([C@H](C)CO)C(=O)c2cc(/C=C/c3ccccc3)cnc2O[C@@H]1CN(C)C(=O)Nc1ccc(C(F)(F)F)cc1 | -2 | . | 11 | -2 | . | .
O=C(NCC1CCCCC1)[C@H]1[C@H](CO)[C@H]2Cn3c(ccc(-c4cncnc4)c3=O)[C@@H]1N2 | 1 | . | 1 | -4 | . | .
O=C(C[C@H]1C=C[C@H](NC(=O)CN2CCOCC2)[C@H](CO)O1)NC1CCC1 | -7 | . | -12 | -2 | . | .
CN(C)CCNC(=O)c1cccc2nc3cccc(F)c3nc12 | . | . | 97* | -6 | -5 | 18µM*
COc1ccc(Cl)c2sc(N(CCN(C)C)C(=O)c3ccc4c(c3)OCCO4)nc12 | . | 12 | 91* | -7 | -2 | i
CCC(=O)N1[C@@H]2Cn3c(ccc(-c4ccncc4)c3=O)[C@H]1[C@@H](C(=O)N1CCc3ccccc3C1)[C@@H]2CO | 7 | . | -2 | 0 | . | .
C/C=C/c1ccc([C@H]2[C@H](CO)N(C(C)=O)[C@H]2CN(C)C(=O)CN(C)C)cc1 | -13 | . | . | . | . | .
CC[N+](CC)(CC)CCCCOc1ccc2c(c1)C(=O)c1cc(OCCCC[N+](CC)(CC)CC)ccc1-2 | 99* | 16 | 102* | -30 | 1 | 21µM*
COc1ccc(CN(C)C[C@@H]2Oc3ccc(NC(=O)Nc4ccc5c(c4)OCO5)cc3C(=O)N([C@H](C)CO)C[C@@H]2C)cc1 | 1 | . | . | 7 | . | .
Oc1ccccc1/C=N/[n+]1ccccc1 | -7 | -1 | 58* | -5 | 0 | i
C[C@@H]1CN([C@@H](C)CO)C(=O)c2cccc(NC(=O)c3ccncc3)c2O[C@@H]1CN(C)S(=O)(=O)c1ccccc1 | 6 | . | 2 | 2 | . | .
COc1ccc(C(=O)OCCc2sc[n+](CC(=O)c3ccccc3)c2C)cc1 | 17 | 7 | 73* | -11 | 0 | i
Cc1ccc(C)n1-c1nnc(N2CCC(C(=O)N3CCN(C)CC3)CC2)s1 | 0 | . | 56* | -105 | 7 | i
CN1CCN(C2Cc3ccccc3Sc3ccc(Cl)cc32)CC1 (stereo not given) | 12 | . | 54* | . | -1 | i
